Source: PubChem BioAssay AID449739 (Vanderbilt High Throughput Screening Facility, 2010)
Screen size: about 100,000 compounds; about 4,200 (4.2%) were called active. This is one part of a sample in which actives are shown more often than they occur. A number with no mark means an inactive call.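 How the source made its calls: active means single-dose well whose peak fluorescence ratio is a statistical outlier from its plate by either plate-standardised score or position-corrected B-score; inactive means the rest.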

Biological target: Voltage-dependent T-type calcium channel subunit alpha-1H (Homo sapiens) (UniProt O95180)
Assay: Cav3.2 calcium influx blockers – cell-based, Fluo-4 calcium fluorescence, FDSS, MLSMR library, primary screen (AID 449739)
Conditions: Cav3.2-expressing cells, at 10 µM, active compounds read low

Sequence of Voltage-dependent T-type calcium channel subunit alpha-1H (Homo sapiens) (O95180 whole entry, looked up): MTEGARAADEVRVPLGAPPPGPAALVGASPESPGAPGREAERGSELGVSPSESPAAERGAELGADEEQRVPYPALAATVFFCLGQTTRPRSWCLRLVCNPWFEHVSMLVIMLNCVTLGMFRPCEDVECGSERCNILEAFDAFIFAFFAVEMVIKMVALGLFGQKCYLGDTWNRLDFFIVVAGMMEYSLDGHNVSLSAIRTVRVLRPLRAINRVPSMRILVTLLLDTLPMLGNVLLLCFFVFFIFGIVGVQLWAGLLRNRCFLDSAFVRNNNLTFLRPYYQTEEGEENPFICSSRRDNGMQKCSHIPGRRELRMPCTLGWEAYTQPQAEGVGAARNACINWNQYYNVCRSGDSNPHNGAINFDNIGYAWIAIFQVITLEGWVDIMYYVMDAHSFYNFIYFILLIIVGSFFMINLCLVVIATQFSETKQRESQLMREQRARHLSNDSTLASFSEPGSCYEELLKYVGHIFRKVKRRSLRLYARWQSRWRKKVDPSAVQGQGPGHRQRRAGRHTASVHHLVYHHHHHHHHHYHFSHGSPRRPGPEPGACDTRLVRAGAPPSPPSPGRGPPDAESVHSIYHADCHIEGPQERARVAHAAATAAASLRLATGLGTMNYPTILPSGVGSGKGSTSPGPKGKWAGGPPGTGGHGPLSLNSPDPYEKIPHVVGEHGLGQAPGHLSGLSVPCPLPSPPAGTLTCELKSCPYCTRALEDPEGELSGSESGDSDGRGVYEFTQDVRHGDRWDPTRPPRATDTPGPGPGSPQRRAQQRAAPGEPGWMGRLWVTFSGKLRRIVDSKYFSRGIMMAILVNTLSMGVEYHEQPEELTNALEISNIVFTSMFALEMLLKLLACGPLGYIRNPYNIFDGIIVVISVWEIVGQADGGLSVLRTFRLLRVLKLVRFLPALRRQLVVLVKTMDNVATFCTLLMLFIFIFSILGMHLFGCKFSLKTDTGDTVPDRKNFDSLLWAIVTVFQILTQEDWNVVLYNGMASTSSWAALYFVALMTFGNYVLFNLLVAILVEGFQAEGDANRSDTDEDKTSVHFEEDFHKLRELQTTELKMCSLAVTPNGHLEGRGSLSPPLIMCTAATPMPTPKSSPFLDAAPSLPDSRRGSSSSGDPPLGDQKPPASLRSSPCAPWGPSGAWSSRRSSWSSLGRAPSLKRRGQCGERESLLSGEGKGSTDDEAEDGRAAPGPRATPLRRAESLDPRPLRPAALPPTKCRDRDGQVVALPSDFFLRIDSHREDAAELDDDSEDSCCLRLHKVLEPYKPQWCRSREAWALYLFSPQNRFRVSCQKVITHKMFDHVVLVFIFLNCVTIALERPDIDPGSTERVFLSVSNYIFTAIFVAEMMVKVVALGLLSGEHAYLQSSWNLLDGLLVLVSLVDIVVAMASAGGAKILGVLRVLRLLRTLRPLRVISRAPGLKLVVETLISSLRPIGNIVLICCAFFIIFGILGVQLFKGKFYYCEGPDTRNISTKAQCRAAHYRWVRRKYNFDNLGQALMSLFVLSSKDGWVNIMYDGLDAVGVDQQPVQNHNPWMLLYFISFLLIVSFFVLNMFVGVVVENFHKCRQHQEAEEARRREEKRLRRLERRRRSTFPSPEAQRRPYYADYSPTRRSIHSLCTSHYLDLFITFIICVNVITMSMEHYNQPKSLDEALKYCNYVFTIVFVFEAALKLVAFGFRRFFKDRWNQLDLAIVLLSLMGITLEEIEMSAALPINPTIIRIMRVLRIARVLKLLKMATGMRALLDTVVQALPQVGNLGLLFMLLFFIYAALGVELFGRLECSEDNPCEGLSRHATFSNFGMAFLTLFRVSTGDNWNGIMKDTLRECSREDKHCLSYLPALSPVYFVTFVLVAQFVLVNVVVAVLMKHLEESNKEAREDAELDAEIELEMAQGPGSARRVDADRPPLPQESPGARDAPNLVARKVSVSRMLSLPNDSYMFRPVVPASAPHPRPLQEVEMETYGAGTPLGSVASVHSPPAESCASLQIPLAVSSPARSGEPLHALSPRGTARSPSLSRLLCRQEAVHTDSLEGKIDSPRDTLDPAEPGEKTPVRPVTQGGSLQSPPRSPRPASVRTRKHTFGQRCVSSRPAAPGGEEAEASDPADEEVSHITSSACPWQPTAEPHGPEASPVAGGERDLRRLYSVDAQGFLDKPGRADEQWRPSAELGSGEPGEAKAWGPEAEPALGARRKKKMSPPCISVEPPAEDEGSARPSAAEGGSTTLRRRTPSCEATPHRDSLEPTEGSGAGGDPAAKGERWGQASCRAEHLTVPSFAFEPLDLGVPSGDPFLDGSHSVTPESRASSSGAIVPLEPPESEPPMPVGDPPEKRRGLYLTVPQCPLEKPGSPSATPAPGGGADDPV

Compound | B-score
O=C(CN1CCN(S(=O)(=O)/C=C/c2ccccc2)CC1)NC(=O)NCc1ccco1 | 0.253
C[C@@H]1CC[C@]2(O[C@@H](CCO)C[C@H](O)[C@H]2O)O1 | 0.111
O=C(CN1CCN(C(=O)c2ccco2)CC1)Nc1ccc(Cl)c(C(F)(F)F)c1 | -6.28 (active)
O=C(Cc1ccc(S(=O)(=O)N2CCCC2)s1)NC1CCCCCC1 | 0.271
CCOC(=O)Cc1csc(NC(=O)CSc2nc(C)cc(=O)[nH]2)n1 | -5.95 (active)
Cc1cccc(N(CC(=O)N2CCOCC2)S(C)(=O)=O)c1 | 0.326
O=C(NCc1ccccc1)C1=C[C@@H](c2ccccc2)C[C@@H](OCCCCO)O1 | 0.00916
C=CCOC(=O)C1=C[C@H](c2ccc(Br)cc2)C[C@H](OCCCCO)O1 | -0.545
O=C(Nc1ccc(Cl)cc1)N1CCc2[nH]c3ccccc3c2C1 | -6.38 (active)
CCCn1c(C)cc(C(=O)COC(=O)c2c(C)nn(-c3ccccc3)c2C)c1C | -3.42
Cc1onc(-c2ccccc2Cl)c1C(=O)OCC(=O)c1ccccc1 | -0.332
CCOC(=O)c1ccc(N2C(=O)CC(N3CC(C)OC(C)C3)C2=O)cc1 (stereo not given) | 0.246
CC(/C=C/C1(O)C(C)CC(=O)CC1(C)C)OC1OC(CO)C(O)C(O)C1O (stereo not given) | 0.424
Cn1c(=N)n(CC(O)c2ccccc2)c2ccccc21 (stereo not given) | 0.141
CCn1c(O)c(N=NC2=NC(=O)CS2)c2cc(C)ccc21 | -4.99 (active)
O=C(CN1CCCCC1)N1c2ccccc2Sc2ccc(C(F)(F)F)cc21 | -2.51
CCCc1nc2ccccc2c(=O)n1/N=C/c1ccc(O)c(O)c1 | 0.0906
O=C(NCCCCc1ccccc1)C1CC(c2ccc([N+](=O)[O-])cc2)=NO1 (stereo not given) | -2.65
Cc1nnc(NC(=O)Nc2ccc(Cl)c(Cl)c2)s1 | -0.569
O=S(=O)(NN=C1CCCCCCC1)c1ccc(Br)cc1 | -1.71

Compound | B-score
CN1CCN(c2nc3c(c(=O)[nH]c(=O)n3C)n2Cc2cccc3ccccc23)CC1 | 0.465
CNC(=O)c1[nH]cnc1C(=O)N[C@@H](CC(C)C)C(=O)OC(C)(C)C | 0.371
CCNC(=S)NNC(=O)Cc1ccccc1 | 0.703
COc1ccc2nc(SCC(=O)Nc3c(C)cc(C)cc3C)[nH]c2c1 | -0.844
CCn1cc(C(=O)NCC2COc3ccccc3O2)c2cc(OC)c(OC)cc2c1=O (stereo not given) | -0.122
CCN(CC)CCN1C(=O)C(=O)/C(=C(/O)c2cnn(-c3ccccc3)c2C)C1c1cccs1 (stereo not given) | 0.414
COC(=O)CNC(=O)c1ccccc1[N+](=O)[O-] | 2.22
CCOc1ccc(N(CC(=O)NCc2ccc(OC)cc2)S(=O)(=O)c2c(C)noc2C)cc1 | 0.15
N#Cc1cc([N+](=O)[O-])ccc1Oc1cccc(/C=N/NC(=O)c2ccc(Cl)cc2)c1 | -0.086
Cc1ccc(C(=O)NCC(=O)O)cc1S(=O)(=O)N1CCCCC1 | 1.06
COc1ccccc1N1CCN(CCCCOc2ccc(F)cc2)CC1 | -5.88 (active)
CC(Cc1cccs1)NC(=O)NC1CCCCC1 (stereo not given) | -2.2
COc1cccc(-c2cc(C(=O)N/N=C/c3ccc(OC)c(COC(C)=O)c3)c3ccccc3n2)c1 | -0.321
CCO[C@@H]1OC(C(N)=O)=C[C@H](c2ccc(Br)cc2)[C@H]1CCCO | 0.335
COc1ccc(Cl)cc1C(=O)NCC#N | 0.746
C/C(=N/NC(=O)c1ccc(NC(=O)c2ccc(F)cc2)cc1)c1ccccc1 | 0.425
CCCCCCCCCCCCN1[C@@H](CC(C)=O)c2cc(F)cc(F)c2S1(=O)=O | -0.475
CC(C)(C)NS(=O)(=O)c1ccc(NC(=O)NC2CCCCC2)cc1 | -0.833
COc1ccc(C(C(=O)NCc2ccccc2)N(Cc2cccs2)C(=O)c2cnccn2)cc1 (stereo not given) | -0.0118
O=C(NCc1ccccc1)C1=C[C@H](C2CC2)C[C@H](OCc2ccc(CO)cc2)O1 | -0.049

Compound | B-score
CC(=O)N1CCN(C(=O)Nc2cccc(C(F)(F)F)c2)CC1 | 0.454
O=C(Nc1nnc(CCOCCOCCc2nnc(NC(=O)c3ccco3)s2)s1)c1ccco1 | 0.766
C#CCOCCOCCOCCNc1nc(N2CCN(C(=O)[C@H](C(C)C)n3cc(CCO)nn3)CC2)nc(N2CCN(C(=O)[C@H](C(C)C)n3cc(CCO)nn3)CC2)n1 | 0.0404
O=C(CC1N=C2c3ccccc3N=C(SCc3ccccc3Cl)N2C1=O)NCc1ccco1 (stereo not given) | -4.98 (active)
CCOC(=O)c1ccc(NC(=O)c2nc[nH]c2C(=O)NCc2ccccc2)cc1 | -0.706
CCCn1c(SCC(=O)Nc2cccc(C(=O)OCC)c2)nnc1-c1ccoc1C | -5.22 (active)
O=c1oc2cc(O)ccc2cc1-c1ccc(F)cc1 | -0.437
CC1=C(C(=O)Nc2ccccc2)C(c2ccco2)C(C#N)=C(SCC(N)=O)N1 (stereo not given) | -0.16
CCCC(=O)N1CCc2[nH]c3ccccc3c2C1 | 1.88
O=S(=O)(NCc1cccnc1)c1ccc(Cl)nc1 | 0.0815
O=C(CN1C(=O)NC2(CCCC2)C1=O)Nc1ccc(F)c(F)c1F | 0.274
CNC(=S)N1N=C(c2ccccc2)CC1c1ccc(Br)cc1 (stereo not given) | -7.33 (active)
CCCc1nc2ccccc2c(=O)n1NC(=O)c1c(O)c2ccccc2[nH]c1=O | -3.3 (active)
Cc1nnc(NC(=O)CSc2nc(C3CCCCC3)nc3ccccc23)s1 | -0.12
CC1=CC(C)(C)Nc2ccc(OC(=O)C(Cc3ccccc3)N3C(=O)C4CCCCC4C3=O)cc21 (stereo not given) | -5.23 (active)
N#Cc1nc(Cc2ccccc2)oc1NCCc1ccccc1 | -6.7 (active)
CCn1c(Cc2ccccc2)nnc1SCC(=O)Nc1ccccc1 | 0.0752
CCN(c1ccccc1)S(=O)(=O)c1ccc(NC(=O)C(C)(C)C)cc1 | -0.778
O=C(CN1CCN(S(=O)(=O)c2ccc3ccccc3c2)CC1)NC(=O)NC1CCCCC1 | -8.92 (active)
Cc1ccc(/C=N/NC(=O)c2sccc2OCc2ccc(F)cc2)cc1 | -0.514
